# Results reported in paper PMC7862700, “An all-to-all approach to the identification of sequence-specific readers for epigenetic DNA modifications on cytosine”.
# Assays:
# Assay in all cases: DAPPL (digital affinity profiling via proximity ligation, sequencing); 10 mM Tris-HCl pH 7.5, 50 mM NaCl, 1 mM DTT, 4% glycerol, room temperature, 30 min; GST-TFs on glutathione beads, 16-mer random dsDNA library, 0.1% formaldehyde crosslink after washing; high values mean tight binding
# [1] = target: T1, FEV (Homo sapiens, UniProt Q99581 1-238); conditions: protein: recombinant; tags: N-terminal GST; dsDNA, one strand shown
# T1 sequence: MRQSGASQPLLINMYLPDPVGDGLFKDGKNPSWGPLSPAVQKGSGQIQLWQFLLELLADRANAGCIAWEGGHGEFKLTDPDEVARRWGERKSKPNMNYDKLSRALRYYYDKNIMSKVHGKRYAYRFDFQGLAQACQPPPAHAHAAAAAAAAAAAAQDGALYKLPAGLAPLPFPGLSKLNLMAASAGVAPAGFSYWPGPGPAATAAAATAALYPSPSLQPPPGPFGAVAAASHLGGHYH
# Summary of the method: (§1)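 Human transcription factors carrying a GST fusion were produced in yeast, bound to glutathione beads, tagged with DNA barcodes and pooled together with a tag-only sample. Each pool was held with 200 nmole of a random double-stranded 16-mer DNA library in Tris/NaCl/DTT/glycerol buffer for 30 min at room temperature, then washed, crosslinked in 0.1% formaldehyde, proximity-ligated with BsaI/T4 ligase (1 h, 37 °C), PCR-amplified and sequenced on an Illumina NextSeq500. Binding signal is the read frequency of each hexamer for a given factor divided by its frequency in the tag-only sample.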
# [2] = target: ETV5 (Homo sapiens, UniProt P41161 1-510); conditions: protein: recombinant; tags: N-terminal GST; dsDNA, one strand shown
# Sequence of ETV5 (P41161 whole entry): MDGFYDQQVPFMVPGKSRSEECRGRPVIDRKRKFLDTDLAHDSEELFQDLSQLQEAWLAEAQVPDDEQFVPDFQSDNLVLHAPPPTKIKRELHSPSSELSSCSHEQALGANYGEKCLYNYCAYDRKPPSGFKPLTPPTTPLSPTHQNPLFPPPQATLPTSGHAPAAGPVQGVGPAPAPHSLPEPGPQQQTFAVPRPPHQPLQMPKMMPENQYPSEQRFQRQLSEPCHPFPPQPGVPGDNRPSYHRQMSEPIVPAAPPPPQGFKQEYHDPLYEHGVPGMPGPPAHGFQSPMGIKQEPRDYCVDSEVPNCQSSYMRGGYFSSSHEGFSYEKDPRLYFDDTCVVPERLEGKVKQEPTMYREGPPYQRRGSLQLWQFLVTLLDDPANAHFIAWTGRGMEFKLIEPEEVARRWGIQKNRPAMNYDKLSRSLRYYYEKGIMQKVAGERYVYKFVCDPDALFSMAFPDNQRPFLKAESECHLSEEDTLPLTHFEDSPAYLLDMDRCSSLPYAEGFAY
# Summary of the method: as §1
# [3] = target: HSF1 (Homo sapiens, UniProt Q00613 1-529); conditions: protein: recombinant; tags: N-terminal GST; chain copies: 3; dsDNA, one strand shown
# Sequence of HSF1 (Q00613 whole entry): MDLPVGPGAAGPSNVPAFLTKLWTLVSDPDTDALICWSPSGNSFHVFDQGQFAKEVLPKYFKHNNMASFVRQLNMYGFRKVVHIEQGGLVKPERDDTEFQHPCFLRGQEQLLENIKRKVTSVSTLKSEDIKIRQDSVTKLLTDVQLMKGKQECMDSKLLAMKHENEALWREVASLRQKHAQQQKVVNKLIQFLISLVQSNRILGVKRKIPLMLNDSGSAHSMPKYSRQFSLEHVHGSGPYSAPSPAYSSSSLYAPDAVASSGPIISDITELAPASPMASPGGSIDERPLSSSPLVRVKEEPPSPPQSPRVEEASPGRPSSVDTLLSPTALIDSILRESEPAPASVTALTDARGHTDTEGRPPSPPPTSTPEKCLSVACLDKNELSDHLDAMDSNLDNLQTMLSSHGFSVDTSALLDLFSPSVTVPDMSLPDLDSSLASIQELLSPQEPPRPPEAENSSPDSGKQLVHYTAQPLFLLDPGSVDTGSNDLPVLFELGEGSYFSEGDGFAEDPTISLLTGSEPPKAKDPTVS
# Summary of the method: as §1
# [4] = target: T2, SPIC (Homo sapiens, UniProt Q8N5J4 1-248); conditions: protein: recombinant; tags: N-terminal GST; dsDNA, one strand shown
# T2 sequence: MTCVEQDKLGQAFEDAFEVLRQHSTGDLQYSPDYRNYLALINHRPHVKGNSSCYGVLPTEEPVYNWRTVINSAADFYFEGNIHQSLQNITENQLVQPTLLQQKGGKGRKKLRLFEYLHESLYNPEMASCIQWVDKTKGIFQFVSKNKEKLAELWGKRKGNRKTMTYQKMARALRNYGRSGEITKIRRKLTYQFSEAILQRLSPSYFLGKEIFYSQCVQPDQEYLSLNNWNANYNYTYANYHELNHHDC
# Summary of the method: as §1
# [5] = target: ELF4 (Homo sapiens, UniProt Q99607 1-663); conditions: protein: recombinant; tags: N-terminal GST; dsDNA, one strand shown
# Sequence of ELF4 (Q99607 whole entry): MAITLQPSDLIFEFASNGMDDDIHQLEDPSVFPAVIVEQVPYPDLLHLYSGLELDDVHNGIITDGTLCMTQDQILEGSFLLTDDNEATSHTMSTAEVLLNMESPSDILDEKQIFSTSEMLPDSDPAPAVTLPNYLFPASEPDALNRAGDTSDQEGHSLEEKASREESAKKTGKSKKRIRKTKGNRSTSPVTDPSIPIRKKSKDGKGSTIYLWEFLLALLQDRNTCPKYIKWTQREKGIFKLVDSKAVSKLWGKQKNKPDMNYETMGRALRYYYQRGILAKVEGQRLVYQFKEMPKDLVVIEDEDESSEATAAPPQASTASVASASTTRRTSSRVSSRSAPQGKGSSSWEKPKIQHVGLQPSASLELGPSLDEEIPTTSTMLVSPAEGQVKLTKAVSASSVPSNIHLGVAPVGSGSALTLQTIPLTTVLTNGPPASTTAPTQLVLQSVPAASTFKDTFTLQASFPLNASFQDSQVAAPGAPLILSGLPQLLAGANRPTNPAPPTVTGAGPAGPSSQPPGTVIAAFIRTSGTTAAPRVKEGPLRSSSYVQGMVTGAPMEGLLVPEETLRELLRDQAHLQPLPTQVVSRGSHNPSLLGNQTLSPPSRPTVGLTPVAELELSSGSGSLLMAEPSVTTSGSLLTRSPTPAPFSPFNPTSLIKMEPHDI
# Summary of the method: as §1
# [6] = target: T3, ELK4 (Homo sapiens, UniProt P28324-2 1-405); conditions: protein: recombinant; tags: N-terminal GST; dsDNA, one strand shown
# T3 sequence: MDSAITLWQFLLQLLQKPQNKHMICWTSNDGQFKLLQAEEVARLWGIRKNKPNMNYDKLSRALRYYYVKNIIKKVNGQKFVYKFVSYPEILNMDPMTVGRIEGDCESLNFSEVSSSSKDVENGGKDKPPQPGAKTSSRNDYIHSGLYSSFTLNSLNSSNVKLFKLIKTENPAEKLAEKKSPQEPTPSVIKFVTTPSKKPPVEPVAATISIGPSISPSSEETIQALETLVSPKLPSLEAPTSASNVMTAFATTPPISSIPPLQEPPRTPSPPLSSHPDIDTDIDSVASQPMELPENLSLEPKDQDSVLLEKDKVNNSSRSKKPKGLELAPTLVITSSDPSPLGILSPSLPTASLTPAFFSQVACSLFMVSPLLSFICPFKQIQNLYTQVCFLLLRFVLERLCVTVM
# Summary of the method: as §1
# [7] = target: T4, ETV2 (Homo sapiens, UniProt O00321 1-342); conditions: protein: recombinant; tags: N-terminal GST; dsDNA, one strand shown
# T4 sequence: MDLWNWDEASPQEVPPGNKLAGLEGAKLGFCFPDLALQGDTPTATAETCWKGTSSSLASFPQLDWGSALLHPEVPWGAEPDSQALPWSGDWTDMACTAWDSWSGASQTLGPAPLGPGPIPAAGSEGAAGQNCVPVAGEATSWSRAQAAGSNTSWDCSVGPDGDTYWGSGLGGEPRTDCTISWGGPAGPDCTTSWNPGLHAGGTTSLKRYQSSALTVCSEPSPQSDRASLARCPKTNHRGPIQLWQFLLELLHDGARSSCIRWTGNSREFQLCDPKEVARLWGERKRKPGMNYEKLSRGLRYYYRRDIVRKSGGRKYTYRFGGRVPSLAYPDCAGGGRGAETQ
# Summary of the method: as §1
# [8] = target: T5, ELF3 (Homo sapiens, UniProt P78545 1-371); conditions: protein: recombinant; tags: N-terminal GST; dsDNA, one strand shown
# T5 sequence: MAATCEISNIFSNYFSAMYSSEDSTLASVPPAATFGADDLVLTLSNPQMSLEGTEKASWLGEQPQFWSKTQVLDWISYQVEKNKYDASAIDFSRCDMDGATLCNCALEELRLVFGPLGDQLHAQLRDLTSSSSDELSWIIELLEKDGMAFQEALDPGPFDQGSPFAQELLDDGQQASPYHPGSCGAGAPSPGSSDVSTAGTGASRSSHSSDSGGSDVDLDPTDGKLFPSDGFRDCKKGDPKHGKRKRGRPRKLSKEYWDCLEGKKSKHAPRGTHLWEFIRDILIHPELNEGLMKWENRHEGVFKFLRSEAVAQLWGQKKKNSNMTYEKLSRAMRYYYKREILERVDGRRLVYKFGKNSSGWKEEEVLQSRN
# Summary of the method: as §1
# [9] = target: CRX (Homo sapiens, UniProt O43186 1-299); conditions: protein: recombinant; tags: N-terminal GST; dsDNA, one strand shown
# Sequence of CRX (O43186 whole entry): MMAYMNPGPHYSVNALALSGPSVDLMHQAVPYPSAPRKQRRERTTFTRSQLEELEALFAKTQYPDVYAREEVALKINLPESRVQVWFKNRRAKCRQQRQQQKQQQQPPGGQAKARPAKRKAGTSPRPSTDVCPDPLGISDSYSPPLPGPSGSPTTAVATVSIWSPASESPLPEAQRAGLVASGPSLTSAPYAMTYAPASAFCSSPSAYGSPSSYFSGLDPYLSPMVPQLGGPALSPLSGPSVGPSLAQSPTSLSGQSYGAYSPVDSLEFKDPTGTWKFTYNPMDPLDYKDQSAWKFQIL
# Summary of the method: as §1
# [10] = target: ETV1 (Homo sapiens, UniProt P50549 1-477); conditions: protein: recombinant; tags: N-terminal GST; dsDNA, one strand shown
# Sequence of ETV1 (P50549 whole entry): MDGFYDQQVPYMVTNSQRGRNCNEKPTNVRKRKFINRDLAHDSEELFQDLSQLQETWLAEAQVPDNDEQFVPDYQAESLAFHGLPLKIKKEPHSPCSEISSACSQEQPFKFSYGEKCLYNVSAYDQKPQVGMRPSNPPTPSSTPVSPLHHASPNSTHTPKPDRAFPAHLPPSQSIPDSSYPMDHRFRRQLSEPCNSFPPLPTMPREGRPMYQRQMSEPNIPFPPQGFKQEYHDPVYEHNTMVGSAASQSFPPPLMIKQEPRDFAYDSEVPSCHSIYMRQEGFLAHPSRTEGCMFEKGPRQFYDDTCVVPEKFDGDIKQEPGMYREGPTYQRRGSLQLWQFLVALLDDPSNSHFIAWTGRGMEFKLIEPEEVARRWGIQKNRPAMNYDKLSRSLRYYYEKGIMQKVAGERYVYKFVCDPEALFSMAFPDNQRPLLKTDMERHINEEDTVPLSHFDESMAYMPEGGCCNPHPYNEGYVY
# Summary of the method: as §1
# [11] = target: T6, ERF (Homo sapiens, UniProt P50548 1-548); conditions: protein: recombinant; tags: N-terminal GST; dsDNA, one strand shown
# T6 sequence: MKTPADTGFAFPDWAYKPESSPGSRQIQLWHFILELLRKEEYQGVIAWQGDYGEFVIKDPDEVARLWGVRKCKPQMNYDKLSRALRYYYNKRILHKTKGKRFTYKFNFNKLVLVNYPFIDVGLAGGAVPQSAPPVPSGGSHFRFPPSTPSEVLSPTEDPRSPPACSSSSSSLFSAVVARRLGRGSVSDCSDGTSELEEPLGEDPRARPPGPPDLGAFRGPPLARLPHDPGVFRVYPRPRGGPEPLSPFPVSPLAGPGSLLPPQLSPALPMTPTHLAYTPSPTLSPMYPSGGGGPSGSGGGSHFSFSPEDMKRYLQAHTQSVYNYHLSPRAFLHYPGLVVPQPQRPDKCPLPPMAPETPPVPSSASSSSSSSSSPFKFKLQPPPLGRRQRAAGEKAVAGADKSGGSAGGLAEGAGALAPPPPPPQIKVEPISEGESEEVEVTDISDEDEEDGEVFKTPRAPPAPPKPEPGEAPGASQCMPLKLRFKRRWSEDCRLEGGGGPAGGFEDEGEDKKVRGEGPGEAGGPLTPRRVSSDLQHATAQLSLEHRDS
# Summary of the method: as §1
# [12] = target: T7, ETV3L (Homo sapiens, UniProt Q6ZN32 1-361); conditions: protein: recombinant; tags: N-terminal GST; dsDNA, one strand shown
# T7 sequence: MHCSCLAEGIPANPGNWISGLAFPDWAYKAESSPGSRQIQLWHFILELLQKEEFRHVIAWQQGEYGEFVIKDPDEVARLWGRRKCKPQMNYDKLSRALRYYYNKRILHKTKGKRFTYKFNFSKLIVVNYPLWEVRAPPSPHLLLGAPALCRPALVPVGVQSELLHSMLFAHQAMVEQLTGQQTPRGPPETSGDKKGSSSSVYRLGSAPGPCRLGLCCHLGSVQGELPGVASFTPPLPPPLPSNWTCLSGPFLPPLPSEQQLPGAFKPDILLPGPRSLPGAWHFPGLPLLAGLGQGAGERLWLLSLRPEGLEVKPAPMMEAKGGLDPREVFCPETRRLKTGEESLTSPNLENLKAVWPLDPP
# Summary of the method: as §1
# [13] = target: T8, ETS2 (Homo sapiens, UniProt P15036 1-469); conditions: protein: recombinant; tags: N-terminal GST; dsDNA, one strand shown
# T8 sequence: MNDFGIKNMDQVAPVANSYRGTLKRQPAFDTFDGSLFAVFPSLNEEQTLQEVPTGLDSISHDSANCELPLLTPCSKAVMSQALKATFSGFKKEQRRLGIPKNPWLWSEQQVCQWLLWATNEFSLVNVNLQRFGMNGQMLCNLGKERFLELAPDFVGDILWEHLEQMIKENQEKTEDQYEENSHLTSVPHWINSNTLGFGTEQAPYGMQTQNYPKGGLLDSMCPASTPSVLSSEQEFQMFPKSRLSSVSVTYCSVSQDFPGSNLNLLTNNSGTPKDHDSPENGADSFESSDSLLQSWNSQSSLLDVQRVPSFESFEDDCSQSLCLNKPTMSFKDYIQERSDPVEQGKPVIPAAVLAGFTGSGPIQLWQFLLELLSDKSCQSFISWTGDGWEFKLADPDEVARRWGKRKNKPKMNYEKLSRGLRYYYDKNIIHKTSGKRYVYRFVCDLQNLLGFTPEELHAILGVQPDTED
# Summary of the method: as §1
# [14] = target: T9, SPDEF (Homo sapiens, UniProt O95238 1-335); conditions: protein: recombinant; tags: N-terminal GST; dsDNA, one strand shown
# T9 sequence: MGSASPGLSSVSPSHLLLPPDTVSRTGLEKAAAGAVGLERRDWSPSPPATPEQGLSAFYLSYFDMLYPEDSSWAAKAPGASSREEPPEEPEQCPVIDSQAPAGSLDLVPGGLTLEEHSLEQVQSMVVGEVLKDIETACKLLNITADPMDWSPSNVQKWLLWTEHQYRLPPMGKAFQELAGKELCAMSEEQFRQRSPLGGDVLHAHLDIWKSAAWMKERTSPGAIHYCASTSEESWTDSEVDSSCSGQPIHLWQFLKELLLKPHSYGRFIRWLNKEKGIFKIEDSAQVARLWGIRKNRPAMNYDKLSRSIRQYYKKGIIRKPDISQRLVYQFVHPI
# Summary of the method: as §1
# [15] = target: T10, ETV7 (Homo sapiens, UniProt Q9Y603 1-341); conditions: protein: recombinant; tags: N-terminal GST; dsDNA, one strand shown
# T10 sequence: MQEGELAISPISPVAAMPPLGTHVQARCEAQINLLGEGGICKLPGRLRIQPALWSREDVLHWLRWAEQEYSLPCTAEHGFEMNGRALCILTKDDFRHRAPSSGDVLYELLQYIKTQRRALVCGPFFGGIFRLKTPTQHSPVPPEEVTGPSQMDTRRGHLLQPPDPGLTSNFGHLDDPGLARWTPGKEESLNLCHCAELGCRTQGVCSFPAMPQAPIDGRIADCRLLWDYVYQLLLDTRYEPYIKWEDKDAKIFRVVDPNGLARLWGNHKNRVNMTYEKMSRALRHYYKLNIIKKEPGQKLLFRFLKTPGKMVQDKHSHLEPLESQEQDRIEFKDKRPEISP
# Summary of the method: as §1
# [16] = target: T11, ELF5 (Homo sapiens, UniProt Q9UKW6-2 1-255); conditions: protein: recombinant; tags: N-terminal GST; dsDNA, one strand shown
# T11 sequence: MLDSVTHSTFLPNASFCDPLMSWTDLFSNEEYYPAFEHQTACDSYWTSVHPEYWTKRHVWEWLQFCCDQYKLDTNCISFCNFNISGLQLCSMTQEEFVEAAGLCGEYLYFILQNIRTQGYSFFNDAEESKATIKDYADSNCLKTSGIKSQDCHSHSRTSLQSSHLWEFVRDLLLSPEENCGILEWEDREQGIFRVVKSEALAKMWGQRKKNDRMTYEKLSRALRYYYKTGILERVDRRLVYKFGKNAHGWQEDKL
# Summary of the method: as §1
# [17] = target: T12, ETV3 (Homo sapiens, UniProt P41162-2 1-143); conditions: protein: recombinant; tags: N-terminal GST; dsDNA, one strand shown
# T12 sequence: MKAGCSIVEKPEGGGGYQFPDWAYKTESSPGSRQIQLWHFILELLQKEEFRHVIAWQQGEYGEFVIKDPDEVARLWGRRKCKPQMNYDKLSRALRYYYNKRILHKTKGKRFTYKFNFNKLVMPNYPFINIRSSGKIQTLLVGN
# Summary of the method: as §1
# [18] = target: ETV6 (Homo sapiens, UniProt P41212 1-452); conditions: protein: recombinant; tags: N-terminal GST; dsDNA, one strand shown
# Sequence of ETV6 (P41212 whole entry): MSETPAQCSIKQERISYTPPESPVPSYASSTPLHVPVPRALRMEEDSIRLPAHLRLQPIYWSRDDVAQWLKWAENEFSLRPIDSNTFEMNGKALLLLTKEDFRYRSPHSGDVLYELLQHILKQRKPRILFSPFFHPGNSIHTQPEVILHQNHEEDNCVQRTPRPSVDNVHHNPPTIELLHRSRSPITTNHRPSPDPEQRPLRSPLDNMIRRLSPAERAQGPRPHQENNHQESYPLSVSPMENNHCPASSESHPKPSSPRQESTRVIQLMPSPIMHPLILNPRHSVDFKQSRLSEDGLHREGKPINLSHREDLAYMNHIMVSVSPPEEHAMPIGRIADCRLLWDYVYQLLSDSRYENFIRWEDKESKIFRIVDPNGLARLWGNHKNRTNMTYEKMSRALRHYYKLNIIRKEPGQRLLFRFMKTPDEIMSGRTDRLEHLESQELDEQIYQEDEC
# Summary of the method: as §1
sequence,measurement,setting,value
CTATGC,binding signal,[1],"1.36 fold enrichment (6-mer frequency, TF over GST control)"
same,binding signal,[2],"1.38 fold enrichment (6-mer frequency, TF over GST control)"
same,binding signal,[3],"1.28 fold enrichment (6-mer frequency, TF over GST control)"
same,binding signal,[4],"1.54 fold enrichment (6-mer frequency, TF over GST control)"
same,binding signal,[5],"1.48 fold enrichment (6-mer frequency, TF over GST control)"
same,binding signal,[6],"1.38 fold enrichment (6-mer frequency, TF over GST control)"
same,binding signal,[7],"1.55 fold enrichment (6-mer frequency, TF over GST control)"
same,binding signal,[8],"1.2 fold enrichment (6-mer frequency, TF over GST control)"
same,binding signal,[9],"1.15 fold enrichment (6-mer frequency, TF over GST control)"
same,binding signal,[10],"1.55 fold enrichment (6-mer frequency, TF over GST control)"
same,binding signal,[11],"1.34 fold enrichment (6-mer frequency, TF over GST control)"
same,binding signal,[12],"1.52 fold enrichment (6-mer frequency, TF over GST control)"
same,binding signal,[13],"1.44 fold enrichment (6-mer frequency, TF over GST control)"
same,binding signal,[14],"1.49 fold enrichment (6-mer frequency, TF over GST control)"
same,binding signal,[15],"1.42 fold enrichment (6-mer frequency, TF over GST control)"
same,binding signal,[16],"1.33 fold enrichment (6-mer frequency, TF over GST control)"
same,binding signal,[17],"1.55 fold enrichment (6-mer frequency, TF over GST control)"
same,binding signal,[18],"1.33 fold enrichment (6-mer frequency, TF over GST control)"
